In the library only some 10% were active in any assay of this set; here they are far more common.
BAZ2B inh: inhibitors of human BAZ2B bromodomain | Q9UIF8 | Potency, µM (series often up to 114 µM), hits mostly inhibitors | 4.4% of 360,000 active | AlphaScreen BAZ2B-H3K14Ac peptide displacement; note: nearly all actives have a fitted effect of over 60% in size
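AlphaScreen luminescence quantifies BAZ2B engagement of H3K14Ac peptide; the protein and biotinylated peptide are both at 50 nM final, buffer PBS pH 7.4 with 0.01% Tween-20, all steps at room temperature.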
HP1b binding inh: HP1-beta chromodomain-methylated histone interaction inhibition | P83916 | AID 540317 | 0.56% of 390,000 active | Potency, µM (doses to about 114 µM), actives largely listed as inhibitors | AlphaScreen HP1-beta / biotin-H3K9me3 peptide binding; note: nearly all actives have a fitted effect of over 70% in size
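HP1-beta protein (50 nM final) preincubated 30 min at room temperature with biotinylated H3(1-18)K9me3 peptide (50 nM) in PBS pH 7.4, 0.01% Tween-20, then compound added for 30 min. AlphaScreen streptavidin donor/nickel chelate acceptor beads (10 ug/mL final), 30 min dark, luminescence read.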
JMJD2A Tudor: blocks the human JMJD2A Tudor domain. Potency, µM (doses to about 114 µM), most hits filed as inhibitors. AID 504339. 4.4% of 390,000 active. AlphaScreen JMJD2A-Tudor / H3K4me3 peptide binding; note: nearly all actives have a fitted effect of over 50% in size
Target sequence (O75164 whole entry, looked up, the tested form may be a part): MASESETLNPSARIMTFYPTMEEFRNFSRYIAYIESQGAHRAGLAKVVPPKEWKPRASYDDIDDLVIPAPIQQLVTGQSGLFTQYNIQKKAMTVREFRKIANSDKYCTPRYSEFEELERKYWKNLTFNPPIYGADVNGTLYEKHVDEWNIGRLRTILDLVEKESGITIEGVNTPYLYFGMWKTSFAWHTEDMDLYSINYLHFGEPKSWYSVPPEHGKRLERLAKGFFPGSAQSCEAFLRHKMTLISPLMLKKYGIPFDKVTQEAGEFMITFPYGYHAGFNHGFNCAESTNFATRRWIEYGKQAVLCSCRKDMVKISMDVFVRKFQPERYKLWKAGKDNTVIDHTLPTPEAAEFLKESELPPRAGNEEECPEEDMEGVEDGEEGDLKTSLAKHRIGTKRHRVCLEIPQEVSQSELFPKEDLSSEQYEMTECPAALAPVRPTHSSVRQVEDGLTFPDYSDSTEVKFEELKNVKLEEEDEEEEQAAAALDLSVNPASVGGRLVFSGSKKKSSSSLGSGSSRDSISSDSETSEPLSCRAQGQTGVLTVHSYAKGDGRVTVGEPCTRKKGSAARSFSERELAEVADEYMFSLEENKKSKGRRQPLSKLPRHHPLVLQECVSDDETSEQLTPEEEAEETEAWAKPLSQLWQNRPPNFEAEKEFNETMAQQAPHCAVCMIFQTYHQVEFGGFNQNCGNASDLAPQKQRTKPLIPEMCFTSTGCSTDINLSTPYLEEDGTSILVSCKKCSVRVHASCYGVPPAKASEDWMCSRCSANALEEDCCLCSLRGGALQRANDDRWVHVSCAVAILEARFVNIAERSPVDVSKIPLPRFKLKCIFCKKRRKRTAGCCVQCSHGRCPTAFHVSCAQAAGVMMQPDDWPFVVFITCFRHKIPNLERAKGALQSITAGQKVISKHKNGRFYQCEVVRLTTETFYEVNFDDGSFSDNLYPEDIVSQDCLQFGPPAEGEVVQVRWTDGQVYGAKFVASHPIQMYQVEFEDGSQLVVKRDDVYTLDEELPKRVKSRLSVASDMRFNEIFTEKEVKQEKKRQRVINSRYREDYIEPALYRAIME
G9a block: G9a (human) methyltransferase inhibition; Q96KQ7; G9a H3K9 monomethylation, AlphaScreen, 2 h; Potency, µM (top dose mostly 102 µM), usual class: inhibitors; 8.8% of 350,000 active; AID 504332; note: nearly all actives have a fitted effect of over 75% in size
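G9a (20 nM) preincubated 15 min RT with compounds, then 500 nM biotinylated H3K9 peptide and 20 uM SAM added; 2 h RT reaction. Monomethyl-H3K9 product detected by AlphaScreen with anti-H3K9me1 antibody, streptavidin donor and anti-rabbit IgG acceptor beads.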
CtBP-E1A inh: inhibitors of CtBP/E1A interaction; AlphaScreen GST-E1A/His-CtBP binding, 1536-well; stronger effect = lower value; activity change, % (concentration not given with the values); 0.49% of 340,000 active; AID 651724; in the data active = activity change below about -65%; inconclusive = mostly about -30% to -63%
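Steps: dispense buffer (Tris pH 8.0, NaCl 300 mM, TCEP 1 mM, BSA, Tween 20); add 5X protein mix (GST-E1A, His-CtBP, 125 nM each); pin 23 nL compound; 2 h at 37 °C, dark; add 5X beads (50 ug/mL); 1 h; read.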
Six1-Eya2 blk: inhibitors of human Six1/Eya2 interaction; Q15475+O00167; AlphaScreen GST-Six1/His-Eya2 binding, biochemical; stronger effect = lower value; activity change, % (test concentration not listed); 0.56% of 360,000 active; in the data active = activity change below about -65%; inconclusive = mostly about -30% to -63%
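Compounds are tested against tagged Six1 and Eya2 proteins bridged by glutathione donor and nickel acceptor beads; after a one-hour incubation at 37 °C without light, AlphaScreen emission is recorded.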
A number is an active result; n = inactive; u = inconclusive; x = no result given; ! = not confirmed by another sample; [ ] = dose if it differs, or a comment. Unless noted, calls come from the whole dose curve; as a rule, active = well fitted inhibition curve with a large enough effect; inconclusive = small, poorly fitted or top-dose-only effect; inactive = no such curve, though single readings can be large or run the other way.

SMILES | BAZ2B inh | HP1b binding inh | JMJD2A Tudor | G9a block | CtBP-E1A inh | Six1-Eya2 blk
Cc1sc2nc(SCc3nc(-c4ccccc4)no3)n(-c3ccccc3)c(=O)c2c1C | n | n | n | 3.2µM | n | n
CCOC(=O)c1ccc(NC(=O)CSc2nc3ccccc3c(=O)n2CCNC(C)=O)cc1 | n | n | n | n | x | x
Cc1c(N2C(=O)/C(=C/c3ccccc3)SC2=S)c(=O)n(-c2ccccc2)n1C | n | n | n | n[0.501 µM] | n | n
CCCOc1ccc(Cl)cc1/C=C1/C(=O)ON=C1C | n | n | 7.94µM | 31.6µM | n | n
Cc1ccc(-n2c(SCC(=O)Nc3ccc4c(c3)OCO4)nc3c([nH]c4ccccc43)c2=O)cc1 | n | n | u | n | x | x
O=c1[nH]cnc(O)c1C(c1ccc(Br)cc1)c1c(O)nc[nH]c1=O | n | n | n | n | x | n
O=C(Cn1cnc([N+](=O)[O-])n1)N/N=C/c1cccc(Cl)c1 | n | n | n | n | x | n
CCOc1ccc(S(=O)(=O)Nc2cccc(-c3ccc(OCC)nn3)c2)cc1 | n | n | n | u | x | x
Cc1ccc(C)c(NC(=O)CCCN2C(=O)COc3ccc(C)cc32)c1 | n | n | n | n | x | x
COC(=O)C1=C(C)Nc2[nH]c(=S)[nH]c(=O)c2C1c1ccc(OC)cc1 (stereo not drawn) | u | n | u | 8.9µM | n | n
CCN(CC)S(=O)(=O)c1ccc(C)c(NC(=S)NC2CCCCC2)c1 | n | n | n | n | n | n
Cc1cc(C(=O)CSc2nnnn2-c2ccccc2)c(C)n1-c1ccc2c(c1)OCO2 | n | n | n | u | n | n
COc1cc([N+](=O)[O-])c2ncsc2c1 | n | n | n | n | n | n
N/C(=N\OS(=O)(=O)c1ccc(Cl)cc1)c1ccccn1 | 25µM | n | 25µM | 2µM | n | u
CSc1nnc(-c2cc(-c3ccc(C)cc3)nc3ccccc23)o1 | n | n | n | 7.9µM | n | n
O=C(Nc1ccc(Cl)c(Cl)c1)C1C2C=CC3(O2)C1C(=O)N(CCN1CCCCC1)C3C(=O)NC1CCCCC1 (stereo not drawn) | n | n | n | 45µM | n | n
NNc1nc2c(F)cccc2s1 | 50µM | u | 89µM | u | n | n
COc1ccc(-c2nc3n(n2)C(c2ccc(OC)c(OC)c2)C(C(=O)Nc2cccnc2)=C(C)N3)cc1 (stereo not drawn) | n | n | n | n | x | x
Cc1ccnc(NC(c2ccccc2)c2ccc3cccnc3c2O)c1 (stereo not drawn) | x | n | 14µM | x | -88 | -78
CN(C)c1ccc(C2/C(=C(/O)c3ccccc3)C(=O)C(=O)N2CCCC(=O)O)cc1 (stereo not drawn) | n | n | u | u | n | n
CNc1ccccc1C(C)(C)c1cc(-c2ccco2)n[nH]1 | n | u | u | 35.5µM | n | n
Cc1ccc(NC(=O)C(=O)NCC(c2cccnc2)N2CCc3ccccc3C2)cc1 (stereo not drawn) | n | n | n | n | x | x
CCc1nnc(NC(=O)c2ccc(S(=O)(=O)N(C)c3ccccc3)cc2)o1 | x | n | 25µM | n | n | n
CC(=O)Nc1cccc(NC(=O)CSc2ncc(-c3ccc(Cl)cc3)n2Cc2ccco2)c1 | 12.6µM | u | u | 12.6µM | n | n
O=C(NCc1ccccc1F)c1cc2ccccn2n1 | n | n | n | n | x | x
SMILES | BAZ2B inh | HP1b binding inh | JMJD2A Tudor | G9a block | CtBP-E1A inh | Six1-Eya2 blk
CN1CCSc2ccc(C(=O)NCc3ccccc3F)cc21 | n | n | n | 11µM | n | n
CCOCCCNC(=O)Cn1ncc2c([nH]c3ccc(C)cc32)c1=O | n | n | n | n | x | x
CCOC(=O)c1sc(N=NC2=C(O)CCCC2=O)c(C(=O)OCC)c1C | 12.6µM | u | 25.1µM | 14.1µM | n | u
Cn1ccnc1SCc1cn2ccccc2n1 | n | n | u | u | n | n
CC(NC(=O)/C(C#N)=C/c1ccc([N+](=O)[O-])o1)c1ccccc1 (stereo not drawn) | u | n | u | 45µM | n | n
COc1ccc(CNC(=O)[C@H](C)[C@@H]2C[C@@]2(C)[C@@H](NC(=O)OCc2ccccc2)c2ccccc2)cc1OC | n | n | n | 50µM | n | u
COP1(=O)CC(O)C(O)C(COCc2ccccc2)O1 (stereo not drawn) | x | n | n | x | x | x
O=C(NCc1ccco1)C1CC(=O)N(c2ccc(Cl)cc2)C1 (stereo not drawn) | x | n | n | n | n | n
O=c1[nH]c(=O)c2[nH]c(=S)[nH]c2[nH]1 | x | 10µM | 2.51µM | x | n | n
Cc1ccc(S(=O)(=O)NC(C)C(=O)NC2CC2)cc1 (stereo not drawn) | n | n | n | 79.4µM | n | n
COc1ccc(C(=O)/C=C/c2cn(CC(O)CN3CCc4ccccc43)c3ccccc23)cc1 (stereo not drawn) | u | n | 22µM | u | x | x
O=C(Cc1ccccc1)Nc1nnc(-c2ccco2)o1 | 28µM | n | 45µM | n | n | n
O=C(O)CSc1nnc(-c2ccc(S(=O)(=O)N3CCCC3)cc2)n1Cc1ccco1 | n | n | n | 56.2µM | n | n
O=C(Nc1ccc2c(c1)OCO2)C1CCCN(c2nc3ccccc3s2)C1 (stereo not drawn) | n | n | n | 3.16µM | n | n
CC(C)=NNc1ncnc2nc[nH]c12 | x | n | 25µM | x | n | n
O=C(Nc1ccccc1F)c1ccc(CN2CCN(c3ccccc3)CC2)cc1 | n | n | u | 79µM | n | n
Cc1cc(N)c2ccccc2[n+]1CCCCCCCCCC[n+]1c(C)cc(N)c2ccccc21 | x | x | x | 50µM! | x | x
CCOc1ccc(Sc2cc(C(=O)NC(C)CC)c3ccccc3n2)cc1 (stereo not drawn) | n | n | n | n | x | x
COc1ccccc1-n1c(=O)n(C)c2c(C(N)=O)nc(-c3cc(OC)c(OC)c(OC)c3)nc21 | n | n | n | n | x | x
Cc1oc2c(c(C)cc3oc(=O)c(CC(=O)NCCc4ccc(Cl)cc4)c(C)c32)c1C | n | n | n | n | x | x
Cn1c2ccc(Br)cc2c2nnc(SCC(=O)O)nc21 | n | n | n | x | x | n
O=C(Cn1c2[n+](c3ccc(C(F)(F)F)cc31)CCCCC2)c1cccc([N+](=O)[O-])c1 | n | n | n | u | x | n
COc1cccc(C2/C(=C(\O)c3ccc4c(c3)OCCO4)C(=O)C(=O)N2CCCn2ccnc2)c1 (stereo not drawn) | 56µM | n | 63µM | u | n | n
O=C(NCCc1ccccc1Cl)c1ccc2c(c1)nc1n2CCOC1 | n | n | n | n | x | x
COc1cc(Cl)c(C)cc1NC(=O)CC1Oc2ccccc2NC1=O (stereo not drawn) | n | n | n | n | x | x
Cc1ccc(C2CC(=O)N3CN(Cc4ccco4)CSC3=C2C#N)cc1 (stereo not drawn) | n | u | 56µM | u | n | n
CCCNC(=O)C1CCC(Cn2c(=O)c3sccc3n(Cc3cccc(OC)c3)c2=O)CC1 (stereo not drawn) | n | n | n | n | x | x

Bioassay records (PubChem BioAssay)
